Mcl-1 Bim block: inhibitors of Bim peptide binding to Mcl-1, primary screen, biochemical, bead-based flow cytometry, multiplex. Induced myeloid leukemia cell differentiation protein Mcl-1 (Homo sapiens), Q07820. Bim peptide-Mcl-1 binding. inhibition, % at 10 µM. 190,000 tested, 0.1% active; in the data active = inhibition above about 40%
14-3-3 Bad inh: inhibitors of 14-3-3 zeta/Bad binding, primary screen, biochemical, TR-FRET, bovine 14-3-3 zeta; inhibition, % at 21.7 µM; 14-3-3 protein zeta/delta (Bos taurus), P63103; AID 781, 2007; TR-FRET 14-3-3zeta/Dy647-pBad peptide displacement, 1 h; 220,000 tested, 0.71% active;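 active = inhibition above about 70%, limit read from the data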
Target sequence (P63103 whole entry, looked up): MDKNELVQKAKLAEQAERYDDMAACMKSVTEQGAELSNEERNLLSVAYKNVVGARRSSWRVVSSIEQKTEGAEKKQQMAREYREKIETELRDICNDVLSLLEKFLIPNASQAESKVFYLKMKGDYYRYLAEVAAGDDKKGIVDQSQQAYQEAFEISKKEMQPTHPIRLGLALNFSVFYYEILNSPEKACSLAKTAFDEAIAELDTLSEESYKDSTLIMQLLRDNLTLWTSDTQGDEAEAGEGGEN
Mcl1 Noxa PPI: Mcl-1/Noxa binding inhibitors, primary screen, biochemical, TR-FRET, 1536-well; 220,000 tested, 1.5% active; inhibition, % at 21.7 µM; Induced myeloid leukemia cell differentiation protein Mcl-1 (Homo sapiens), Q07820; TR-FRET Mcl-1/Noxa peptide binding, 2 h;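 active = compounds that cut the protein-peptide binding signal by more than 50% relative to plate controls in a single-dose test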;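 note: His-tagged Mcl-1 with rhodamine Noxa BH3 peptide and terbium anti-His antibody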
Arbovirus inh: antivirals against arbovirus infection, primary screen, cell-based, full library, 10K replicate subset | 200,000 tested, 0.37% active | inhibition, % at 10 µM | arbovirus infection cell-based antiviral screen; in the data active = inhibition above about 30%
Mcl1 Bid PPI: Mcl-1/Bid binding inhibitors, primary screen, biochemical, TR-FRET, 1536-well; Induced myeloid leukemia cell differentiation protein Mcl-1 (Homo sapiens), Q07820; TR-FRET Mcl-1/Bid-Dy647 peptide binding; inhibition, % at 21.7 µM; 220,000 tested, 0.97% active; AID 1021, 2008;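 active = compounds that cut the binding signal by more than half at the single screening dose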;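 note: His-tagged Mcl-1 with europium anti-His antibody binding Bid BH3 peptide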
Of the large screens only hits and unclear results are named; the others gave an inactive call; [ ] = dose if it differs, or a comment. An excerpt weighted towards active compounds, which were near 3% of everything screened.

COc1ccc2c(c1)CC(C1(O)C(=O)N(C)c3ccccc31)C2=O (centres undefined)	14-3-3 Bad inh 74.4
COc1ccc(NC(=O)C(=O)N/N=C/c2cc(C)n(-c3cccc(Cl)c3Cl)c2C)c(OC)c1	Arbovirus inh 32.2
CCOC(=O)c1cc(C#N)c(SCC(=O)OC)[nH]c1=O	Mcl1 Bid PPI 71.7 (no result: Mcl-1 Bim block, Arbovirus inh)
C=CCn1c(SCc2c(C)noc2C)nnc1C1COc2ccccc2O1 (centres undefined)	Arbovirus inh 71.0
Nc1ccc2c(c1)OC1(CCCCC1)O2	14-3-3 Bad inh 100
COC(=O)C(=O)/C=C(\O)c1ccc(C)cc1	Mcl1 Noxa PPI 57
COc1ccc(S(=O)(=O)CC2(O)CCN(C(=O)C(C)(C)C)CC2)cc1	none
COc1ccc(C(=O)Nc2ncc3c(n2)CC(c2ccco2)CC3=O)cc1 (centres undefined)	Mcl1 Noxa PPI 52.5
c1ccc(C(c2ccccn2)c2ccccn2)cc1	none
O=C(NCCc1ccccc1)c1ccc2nc(-c3ccco3)c(-c3ccco3)nc2c1	Mcl1 Noxa PPI 103.0, Mcl1 Bid PPI 55.8
OCCCNCc1cccc2ccccc12	none
O=C(CNC(=O)c1ccco1)NCC(=O)OCc1ccccc1Br	Mcl-1 Bim block 43
CN=c1scc(-c2ccco2)n1/N=C/c1ccc(O)c(O)c1	Mcl1 Noxa PPI 73
O=C(Nc1c(-c2ccccc2)nc2ccccn12)c1ccco1	none
Cc1ccc(CN2C(=O)N/C(=C/c3ccc(-c4ccc(C(=O)O)cc4)o3)C2=O)cc1	Mcl1 Noxa PPI 66.1 (no result: Mcl-1 Bim block, Arbovirus inh)
Cc1ccc2nc(-c3ccc(SCC(=O)Nc4nc(C)cs4)nc3)[nH]c2c1	none
COC(=O)CSc1[nH]c(=O)cc(C)c1C#N	none
Cc1ccc(S(=O)(=O)N2CCN(Cc3ccccc3C(F)(F)F)CC2)cc1	14-3-3 Bad inh 82.5
COc1ccc(CCN2C(=S)N(C)C(=O)C2CC(=O)Nc2ccc(F)cc2)cc1 (centres undefined)	none (no result: Mcl-1 Bim block, Arbovirus inh)
Cc1ccc(S(=O)(=O)N(C)C)cc1NC(=O)C1CCCCC1	none (no result: Mcl-1 Bim block, Arbovirus inh)
CCN(CC)CCCOc1nc(C)nc2c1oc1ccccc12	14-3-3 Bad inh 77.2
COc1ccc2nc(Nc3sc4c(c3C(N)=O)CCCC4)sc2c1	Mcl1 Noxa PPI 99.7
Cc1cc(C(=O)CSc2nnc(-c3ccccc3)n2C)c(C)n1C	none
O=C(c1ccccc1)c1ccc(OCCCCN2CCCCC2)cc1	14-3-3 Bad inh 74.3
C#CCOCCOCCOCCNc1nc(N2CCN(C(=O)[C@H]([C@@H](C)CC)n3cc(CCCN=C(N)N)nn3)CC2)nc(N2CCN(C(=O)[C@H](C)n3cc(CCCN=C(N)N)nn3)CC2)n1	14-3-3 Bad inh 75
O=[N+]([O-])c1ccc(C2Nc3cccc4cccc(c34)N2)cc1	Mcl1 Noxa PPI 67.4
O=C(O)c1ccc(N/N=C/c2ccc(-c3cc(Cl)ccc3Cl)o2)cc1	Mcl1 Noxa PPI 110.6, Mcl1 Bid PPI 61.7 (no result: Mcl-1 Bim block, Arbovirus inh)
COCCCNC(=O)/C=C/c1ccc(Cl)cc1Cl	none
COc1ccc(N2CCN(C(c3ccccc3OC)c3nnnn3C3CCCC3)CC2)cc1 (centres undefined)	none
Cc1cccc(S(=O)(=O)N2CCC(CO)(Cc3ccccc3)CC2)c1	none
Cc1ccc(N2C(=O)C3ON(c4ccccc4)C(CC(C)C)C3C2=O)cc1 (centres undefined)	none (no result: Mcl-1 Bim block, Arbovirus inh)
O=C1C(C=NCc2ccncc2)=C(O)c2ccccc21	Mcl1 Bid PPI 95.8
COC(C[C@H]1O[C@H]1[C@H](O)COCc1ccccc1)OC	none (no result: Mcl-1 Bim block, Arbovirus inh)
O=S(=O)(Nc1cccc(-c2cn3ccsc3n2)c1)c1ccc(F)cc1	Mcl1 Bid PPI 98.1
C=CCn1c(SCC(=O)c2[nH]c(C)c(C(=O)OCC)c2C)nc2scc(-c3ccc(OC)c(OC)c3)c2c1=O	14-3-3 Bad inh 82.2, Mcl1 Bid PPI 84.3
COc1ccc(S(=O)(=O)c2c(N)n(Cc3ccco3)c3nc4ccccc4nc23)cc1	Mcl1 Noxa PPI 57
Cc1ccc(Nc2nnc(SC3CCOC3=O)s2)c(C)c1 (centres undefined)	14-3-3 Bad inh 80
CCn1c(=N)n(CC(=O)c2cccc([N+](=O)[O-])c2)c2ccccc21	14-3-3 Bad inh 74[fluorescence artefact?]
